In the supplement of paper PMC9925115:
Where a name gives a salt, the structure may show the parent alone. ± gives the uncertainty stated by the source.

Assays:
FLX1 = assay: cell viability z-score within plate (CellTiter-Glo), mean of 3 biological replicates; higher = higher viability relative to plate (less growth inhibition); conditions: 2 µM; time (hr): 120
Method: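 FLX1 fibrolamellar carcinoma cells (DNAJB1-PRKACA fusion), 600 cells/well in 384-well plates, treated with a Selleck kinase inhibitor library (L1200) at 2 uM for 5 days (120 hr); viability by CellTiter-Glo. A z-score was computed within each plate and averaged over three biological replicates.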

[1] = tested on: FLX1 + dox-induced PRKAR1A G325D; assay: difference in log2 fold change of viability vs plate median (dox-induced PRKAR1A G325D minus uninduced); higher = compound less effective when PKA is inhibited; conditions: concentration: not stated (2 or 5 uM); 5 days
Method: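 For each plate a log2 fold change vs the plate median was derived, and the values without dox were subtracted from those with dox, averaged over three biological replicates.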

Structure (SMILES) | cell viability z-score within plate (FLX1) | difference in log2 fold change of viability [1]
CC(C)(C)c1cnc(CSc2cnc(NC(=O)C3CCNCC3)s2)o1 | -1.06 ± 1.3 | 0.0393
CN1CCN(c2ccc(Nc3cc(-c4cccc(-n5ccc6cc(C7CC7)cc(F)c6c5=O)c4CO)cn(C)c3=O)nc2)CC1 | -0.244 ± 0.38 | -0.059
O=C(/C=C/c1ccc2ccccc2n1)c1ccncc1 | 0.276 ± 0.49 | -0.467
C[C@@]1(C(=O)Nc2ccc(F)nc2)CCCN1c1nc(Nc2cc(C3CC3)n[nH]2)c2cccn2n1 | -1.16 ± 0.41 | -1.23
Cc1cc(C(C)Nc2ccccc2)c2nc(N3CCOCC3)cc(=O)n2c1 (configuration not stated) | -0.144 ± 0.28 | 0.222
Oc1c2ccccc2c2c3c(cccc13)N=N2 | 0.48 ± 0.65 | 0.149
C=CC(=O)Nc1cccc(Oc2nc(Nc3ccc(N4CCN(C)CC4)cc3OC)ncc2Cl)c1 | 0.221 ± 0.37 | -1.14
COc1cc2ncnc(Nc3ccc(O)c(Br)c3)c2cc1OC | 0.753 ± 0.38 | -0.279
O=C(Nc1ccc(OC(F)(F)F)cc1)c1sccc1NCc1ccnc2ccccc12 | 0.792 ± 0.22 | 0.386
CC[C@H](Nc1ncnc2[nH]cnc12)c1nc2cccc(F)c2c(=O)n1-c1ccccc1 [Idelalisib (CAL-101, GS-1101)] | 0.166 ± 0.22 | 0.00653
C=CC(=O)Nc1cccc(Nc2nc(Nc3ccc(N4CCN(C(C)=O)CC4)cc3OC)ncc2C(F)(F)F)c1 [Rociletinib (CO-1686, AVL-301)] | -0.855 ± 0.71 | -0.172
C[S+]([O-])c1ccc(-c2nc(-c3ccc(F)cc3)c(-c3ccncc3)[nH]2)cc1 (configuration not stated) | -1.58 ± 1.1 | -0.00802
COc1cc(Nc2ncc3c(n2)-c2ccc(Cl)cc2C(c2c(F)cccc2OC)=NC3)ccc1C(=O)O [Alisertib (MLN8237)] | 0.451 ± 0.63 | -0.903
N#CC[C@H](C1CCCC1)n1cc(-c2ncnc3[nH]ccc23)cn1 | 0.242 ± 0.22 | 0.145
O=C(NCc1ccccc1)c1csc(Nc2ccncn2)n1 [Thiazovivin] | -0.686 ± 0.81 | 0.59
CS(=O)(=O)N1CCN(Cc2cc3nc(-c4cccc5[nH]ncc45)nc(N4CCOCC4)c3s2)CC1 [Pictilisib (GDC-0941)] | 1.08 ± 0.18 | -0.0931
COc1cc(N2CCC(N(C)C)CC2)ccc1Nc1ncc(Cl)c(Nc2ccccc2P(C)(C)=O)n1 | 0.0333 ± 0.4 | -1.41
C=CC(=O)Nc1cccc(Nc2nc(Nc3ccc(OCCOC)cc3)ncc2F)c1 | -0.411 ± 0.22 | -0.726
C[C@@H]1COC(Nc2ccc3ncnc(Nc4ccc(OCc5nccs5)c(Cl)c4)c3c2)=N1 [Varlitinib] | 0.0259 ± 0.81 | -0.557
O=C(c1cccc(Cl)c1F)N1CCN(Cc2cccc(Nc3nccs3)n2)CC1 | -0.394 ± 0.96 | -0.738
Cn1cc(-c2ccc3nnc(C(F)(F)c4ccc5ncccc5c4)n3n2)cn1 | -0.299 ± 0.51 | 0.158
Fc1cc(-c2cccc3ncc(-c4cnn(C5CCNCC5)c4)nc23)cc(F)c1CN1CCOCC1 | -1.08 ± 1.1 | 0.246
COc1cc(Nc2ncc(F)c(Nc3ccc4c(n3)N(COP(=O)(O)O)C(=O)C(C)(C)O4)n2)cc(OC)c1OC [Fostamatinib (R788)] | 0.458 ± 0.74 | -0.76
O=C1NC(=O)/C(=C/c2ccc(-c3ccc(F)cc3O)o2)S1 | 1.21 ± 0.57 | -0.649
CN(C)CCCn1cc(C2=C(c3c[nH]c4ccccc34)C(=O)NC2=O)c2ccccc21 | -0.651 ± 0.3 | -0.243

Structure (SMILES) | cell viability z-score within plate (FLX1) | difference in log2 fold change of viability [1]
CCCS(=O)(=O)Nc1ccc(F)c(C(=O)c2c[nH]c3ncc(Cl)cc23)c1F | 0.17 ± 0.093 | 0.333
O=C(O)c1ccc(Nc2ncc3c(n2)-c2ccc(Cl)cc2C(c2c(F)cccc2F)=NC3)cc1 | 1.2 ± 0.42 | -0.0396
CCCCCCCCc1ccc(CCC(N)(CO)CO)cc1 [Fingolimod (FTY720) HCl] | 0.096 ± 0.62 | 0.301
Nc1cc(C(F)(F)F)c(-c2cc(N3CCOCC3)nc(N3CCOCC3)n2)cn1 [Buparlisib (BKM120, NVP-BKM120)] | -0.0175 ± 0.38 | 0.841
CN1CCC(CNc2ccc3ncc(-c4cccc(OC(F)(F)F)c4)n3n2)CC1 [SGI-1776 free base] | 0.436 ± 0.2 | -0.0813
O=C1NC(=O)[C@@H](c2cn3c4c(cccc24)CCC3)[C@@H]1c1c[nH]c2ccccc12 [Tivantinib (ARQ 197)] | -1.26 ± 0.51 | 0.768
Cn1cnc2c(F)c(Nc3ccc(Br)cc3Cl)c(C(=O)NOCCO)cc21 [Selumetinib (AZD6244)] | -0.403 ± 0.49 | -1.05
Cc1cc(Nc2cc(N3CCN(C)CC3)nc(/C=C/c3ccccc3)n2)n[nH]1 | 0.628 ± 0.19 | -0.0361
CC(C)(C)c1cc(NC(=O)Nc2ccc(-c3cn4c(n3)sc3cc(OCCN5CCOCC5)ccc34)cc2)no1 [Quizartinib (AC220)] | -0.415 ± 0.29 | 0.254
Cc1ccccc1CN1C2=NCCN2C(=O)C2=C1CCN(Cc1ccccc1)C2 [TIC10 Analogue] | 0.481 ± 0.4 | -0.0375
COc1ccccc1-c1cc(Nc2cccc(CS(N)(=O)=O)c2)ncn1 | 0.545 ± 1.1 | 0.055
CCC(=O)Nc1cccc(Oc2nc(Nc3ccc(N4CCN(C)CC4)cc3OC)ncc2Cl)c1 | 0.708 ± 0.11 | -0.831
CCOc1cc(N2CCC(O)CC2)ccc1Nc1ncc2c(n1)N(C)c1ccccc1C(=O)N2C | 0.413 ± 1.6 | 0.697
CCc1cccc(CC)c1NC(=O)N1Cc2[nH]nc(NC(=O)c3ccc(N4CCN(C)CC4)cc3)c2C1 | -0.62 ± 0.28 | 0.41
C=CC(=O)Nc1ccc2ncnc(Nc3ccc(OCc4cccc(F)c4)c(Cl)c3)c2c1 | 0.819 ± 0.26 | -0.53
COc1cc(Nc2c(C#N)cnc3cc(OCCCN4CCN(C)CC4)c(OC)cc23)c(Cl)cc1Cl [Bosutinib (SKI-606)] | 0.309 ± 0.56 | -0.235
NC(=O)c1ccc(N(C(N)=O)c2c(F)cccc2F)nc1-c1ccc(F)cc1F | -1.05 ± 0.15 | 0.256
COc1ccc(COc2cc3oc(=O)c4cc(C(C)O)ccc4c3cc2OC)cc1 (configuration not stated) [Palomid 529 (P529)] | 0.0682 ± 0.42 | -0.0394
O=C(NOCC1CC1)c1ccc(F)c(F)c1Nc1ccc(I)cc1Cl | 0.606 ± 0.25 | 0.453
Cc1cc(F)c(Nc2ncnc3cc(OCc4ccccc4)ccc23)cc1O | -0.328 ± 0.22 | 0.0836
Cc1cc(Nc2nc(N[C@@H](C)c3ccc(F)cc3)c(C#N)cc2F)n[nH]1 | 0.513 ± 0.61 | -0.0432
C[C@H](NC(=O)/C(C#N)=C/c1cccc(Br)n1)c1ccccc1 | 0.427 ± 0.59 | -0.381
Cc1ccc(NC(=O)c2ccc(CN3CCN(C)CC3)cc2)cc1Nc1nccc(-c2cccnc2)n1 [Imatinib Mesylate (STI571)] | -1.25 ± 0.88 | 0.343
CN1CCN(CCOc2cc(OC3CCOCC3)c3c(Nc4c(Cl)ccc5c4OCO5)ncnc3c2)CC1 [Saracatinib (AZD0530)] | 0.194 ± 0.28 | -1.34
O=C1Nc2ccc(I)cc2/C1=C/c1cc(Br)c(O)c(Br)c1 | 1.53 ± 0.35 | 1.35

Structure (SMILES) | cell viability z-score within plate (FLX1) | difference in log2 fold change of viability [1]
Cc1cc(Nc2cc(CN3CCOCC3)c3nc(C)c(Cc4ccc(Cl)cc4F)n3n2)n[nH]1 | 0.049 ± 0.54 | -1.14
NC(=O)Nc1cc(-c2cccc(F)c2)sc1C(=O)N[C@H]1CCCNC1 | 0.408 ± 0.47 | -0.12
CN(C[C@@H]1COCCO1)S(=O)(=O)Nc1ccc2ccc3ncc(-c4cnn(C)c4)cc3c(=O)c2c1 | -0.122 ± 0.42 | -0.247
CCc1ccc(/C=C2/SC(=S)NC2=O)cc1 | 0.872 ± 0.44 | 0.116
COc1ccc(-c2cc3c(C)nc(N)nc3n([C@H]3CC[C@H](OCCO)CC3)c2=O)cn1 | -0.872 ± 0.053 | 0.605
CCC[C@H](NC(=O)/C(C#N)=C/c1cccc(Br)n1)c1ccccc1 [Degrasyn (WP1130)] | -0.0534 ± 0.15 | 0.135
Cc1ccc(NC(=O)c2cccc(C(C)(C)C#N)c2)cc1Nc1ccc2ncn(C)c(=O)c2c1 | -1.84 ± 0.14 | 0.173
Cc1cc(NC(=O)c2cccc(NC(=O)/C=C/CN(C)C)c2)ccc1Nc1nccc(-c2cccnc2)n1 | 0.657 ± 0.22 | -0.217
O=C(Nc1cccc(Nc2ncc(Br)c(NCCc3cnc[nH]3)n2)c1)N1CCCC1 | 0.384 ± 0.1 | 0.799
O=C(O)[C@]1(Cc2cccc(Nc3nccs3)n2)CC[C@@H](Oc2cccc(Cl)c2F)CC1 | -1.08 ± 1 | -0.795
CCOc1cc(C(=O)N2CCC(N3CCN(C)CC3)CC2)ccc1Nc1ncc2c(n1)N(C1CCCC1)c1ccccc1C(=O)N2C | 0.444 ± 0.17 | 0.00328
c1cncc(CN2CCC(n3ncc4c(N5CCOCC5)nc(-c5ccc6[nH]ccc6c5)nc43)CC2)c1 | 0.437 ± 0.062 | -1.08
Cc1ccc(-n2nc(C(C)(C)C)cc2NC(=O)Nc2ccc(OCCN3CCOCC3)c3ccccc23)cc1 [Doramapimod (BIRB 796)] | 0.479 ± 0.82 | 0.496
Cc1[nH]c(/C=C2\C(=O)Nc3ccccc32)c(C)c1CCC(=O)O [Orantinib (TSU-68, SU6668)] | 0.388 ± 0.61 | 0.216
Oc1cc(O)cc(/C=C/c2ccc(O)c(O)c2)c1 [Piceatannol] | -0.333 ± 0.2 | -0.236
CN1CCN(c2cccc(Nc3nc4c(-c5ccc(S(C)(=O)=O)cc5)cccn4n3)c2)CC1 | 1.01 ± 0.27 | -0.93
C=CC(=O)N1CCC[C@@H](n2nc(-c3ccc(Oc4ccccc4)cc3)c3c(N)ncnc32)C1 | 0.337 ± 0.4 | -2.14
CN1CCCN(C(=O)c2cccc(-c3ccc(/C=C4/C(=O)Nc5ccc(Cl)cc54)o3)c2)CC1 | 0.408 ± 0.47 | -0.148
Cn1cnc2c(F)c(Nc3ccc(Br)cc3F)c(C(=O)NOCCO)cc21 | -0.254 ± 0.15 | -1.09
CC(C)c1cnn2c(NCc3ccccc3)cc(NCCCCCCN)nc12 | 0.577 ± 0.3 | -0.0617
Nc1cccc(-c2cc3c(Oc4cccc(O)c4)ncnc3[nH]2)c1 | -0.5 ± 0.21 | -0.478
O=c1cc(N2CCOCC2)oc2c(-c3ccccc3)cccc12 | 0.828 ± 0.37 | 0.224
FC(F)c1nc2ccccc2n1-c1nc(N2CCOCC2)nc(N2CCOCC2)n1 | 0.852 ± 0.61 | 0.435
C#Cc1cccc(Nc2ncnc3cc(OCCOC)c(OCCO)cc23)c1 |  | -0.763
